# In PubChem BioAssay (NCI):
# The panel holds about 83,000 compounds, 20% with a hit somewhere; the sample as a whole holds those more often.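 How to read the values: 0–100, growth inhibition (40 = 60% inhibited); 0, no net growth; -100 to 0, cell death (-40 = 40% of starting cells died; -100 = all dead).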 A number with no mark means an inactive call. The source made the active and inactive calls. Rule for the calls: active = growth percent below 10; inactive = the rest.
# Tested on: SK-MEL-2 melanoma
# Experiment: NCI-60 one-dose screen, 48 h (100 = growth as untreated, 0 = no growth, -100 = all killed)
# Conditions: 10 µM unless noted
row,SMILES,growth
1,O=C(Nc1ccc2c(c1)C(=O)c1ccccc1-2)c1ccccc1,82.4%
2,COc1ccc(CNC(=O)c2c(C)n([O-])c3ccc(OC)cc3[n+]2=O)cc1,102%
3,N#CC(C#N)C(C#N)C#N,109%
4,CC[N+](CCCCCCCCCC[N+](CC)(c1ccccn1)c1ccccn1)(c1ccccn1)c1ccccn1,-58.6% (active)
5,CCCCCCCSc1ncnc2[nH]ncc12,72.7%
6,CC(C)N(Cc1ccccc1)c1c(S)ssc1=S,7.27% (active)
7,O=C(NCCNC(=O)Oc1cccc2ccccc12)Oc1cccc2ccccc12,88.7%
8,Cc1[nH]c(=O)[nH]c(=O)c1CCSSCCc1c(C)[nH]c(=O)[nH]c1=O,102%
9,CC(C)N(Cc1ccccc1)c1c(Cl)ssc1=O,93.7%
10,COc1cnc2c(c1)C(=O)c1c-2n(CCCN2CCCC2)c(=O)c2cc(F)ccc12,23.1%
11,CSc1nc(-c2ccc(O)cc2O)c2c(=O)[nH]c(Nc3ccc(S(=O)(=O)Nc4nc(C)cc(C)n4)cc3)nc2n1,81.2%
12,c1ccc(COc2ccc(Nc3ncnc4c3cnn4-c3ccccc3)cc2)cc1,115%
13,CC[n+]1c(/C=C/c2ccc(N3CCCC3)cc2)cccc1/C=C/c1ccc(N2CCCC2)cc1,-89.8% (active)
14,ICCC(c1ccccc1)(c1ccccc1)c1ccccc1,48.7%
15,O=c1[nH]c(SCc2ccccc2)nc2nc(Nc3ccc(NC(=S)Nc4ccccc4)cc3)nc(-c3ccc(O)cc3O)c12,87.8%
16,Cc1cc(Cl)ccc1Nc1nc(C(F)(F)F)ccc1C(=O)N/N=C/c1ccc(Cl)cc1,-20.6% (active)
17,C[C@H](C(=O)N[C@@H](Cc1ccc(-c2ccccc2)cc1)C(=O)NC1CC(C)(C)NC(C)(C)C1)c1ccc(-c2ccccc2)c(F)c1,-54.9% (active)

row,SMILES,growth
1,Cc1csc(C#Cc2cncc(O)c2)n1,108%
2,CN[C@@H]1C(OC2[C@H](O[C@H]3[C@H](O)[C@@H](O)[C@H](N=C(N)N)[C@@H](O)[C@@H]3N=C(N)N)OC(C)[C@]2(O)CO)OC(CO)C(O)C1O (stereo not given in full),112%
3,COCCOCCOCCOCCOc1ccc2c(c1)C(=O)c1nc3ncccc3c(=O)n1-2,6.22% (active)
4,N#CC1c2ccccc2C=CN1C(=O)N(c1ccccc1)c1ccccc1 (stereo not given),88.2%
5,Nc1ccc2c(c1)C(=O)c1cc(Cl)c(Cl)cc1-2,95.8%
6,COc1ccc2c(c1)C(=Nc1cc(OC)c(OC)c(OC)c1)C(=O)N2,76.8%
7,CN(C)CCCN=c1cc2c(=O)n(CCCN(C)C)c(=O)c3c(NCCCN(C)C)cc4c(O)n(CCCN(C)C)c(=O)c1c4c3-2,-9.31% (active)
8,COc1ccc(-c2cnc(SCC(=O)Nc3ccc(-c4nc5ccccc5s4)cc3)n2-c2ccc(OC)cc2)cc1,102%
9,O=c1[nH]cc(Nc2cc(Cl)c3nonc3c2[N+](=O)[O-])c(=O)[nH]1,20%
10,CCOC(=O)Nc1cc(-c2ccc(C)c(NS(C)(=O)=O)c2)nn2c(C)nnc12,13.5%
11,NS(=O)(=O)c1cc2c(cc1Cl)NC=NS2(=O)=O,103%
12,COc1ccc2ncccc2c1Cc1c(OC)ccc2ncccc12,75.6%
13,Nc1nc(Nc2ccccc2SSc2ccccc2Nc2nc(N)nc(-c3cccc(Cl)c3)n2)nc(-c2cccc(Cl)c2)n1,105%
14,CC1CN(CC(O)c2ccc(Br)cc2)CCO1 (stereo not given),103%
15,CC[C@@H](C)/C=C(C)/C=C/C(=O)c1c(O)c(-c2ccc(O)cc2)cn(OC2CC(=O)CCC(C)OC(=O)CC2O)c1=O (stereo not given in full),19.8%
16,COc1cc(/C=C2\SC(N3CCCCC3)=NC2=O)ccc1OCCCCCCOc1ccc(/C=C2\SC(N3CCCCC3)=NC2=O)cc1OC,2.01% (active)

# Tested on: EKVX NSCLC
# Experiment: as above
# Conditions: 10 µM unless noted
row,SMILES,growth
1,COc1cc(-c2nnc(-c3nc(-c4cc(OC)c(OC)c(OC)c4)n4ccccc34)o2)ccc1N,8.84% (active)
2,O=C(Nc1ccc2c(c1)C(=O)c1ccccc1-2)c1ccccc1,97.4%
3,COc1ccc(CNC(=O)c2c(C)n([O-])c3ccc(OC)cc3[n+]2=O)cc1,87.8%
4,N#CC(C#N)C(C#N)C#N,99.7%
5,CC(C)N(Cc1ccccc1)c1c(S)ssc1=S,5.44% (active)
6,O=C(NCCNC(=O)Oc1cccc2ccccc12)Oc1cccc2ccccc12,92.9%
7,CC(C)N(Cc1ccccc1)c1c(Cl)ssc1=O,100%
8,COc1cnc2c(c1)C(=O)c1c-2n(CCCN2CCCC2)c(=O)c2cc(F)ccc12,4.91% (active)
9,CC[n+]1c(/C=C/c2ccc(N3CCCC3)cc2)cccc1/C=C/c1ccc(N2CCCC2)cc1,-76.4% (active)
10,ICCC(c1ccccc1)(c1ccccc1)c1ccccc1,88.4%
11,O=C(CSc1nnc(-c2cc(-c3ccccc3)nc3ccccc23)o1)c1ccc(Br)cc1,107%
12,O=c1[nH]c(SCc2ccccc2)nc2nc(Nc3ccc(NC(=S)Nc4ccccc4)cc3)nc(-c3ccc(O)cc3O)c12,95.9%
13,Cc1cc(Cl)ccc1Nc1nc(C(F)(F)F)ccc1C(=O)N/N=C/c1ccc(Cl)cc1,3.77% (active)
14,Cc1sc2nc3c4ccccc4c(NCCCN(C)C)nn3c(=O)c2c1C,75.9%
15,C[C@H](C(=O)N[C@@H](Cc1ccc(-c2ccccc2)cc1)C(=O)NC1CC(C)(C)NC(C)(C)C1)c1ccc(-c2ccccc2)c(F)c1,-7.01% (active)
16,Cc1csc(C#Cc2cncc(O)c2)n1,110%

row,SMILES,growth
1,CN[C@@H]1C(OC2[C@H](O[C@H]3[C@H](O)[C@@H](O)[C@H](N=C(N)N)[C@@H](O)[C@@H]3N=C(N)N)OC(C)[C@]2(O)CO)OC(CO)C(O)C1O (stereo not given in full),113%
2,COCCOCCOCCOCCOc1ccc2c(c1)C(=O)c1nc3ncccc3c(=O)n1-2,10.5%
3,N#CC1c2ccccc2C=CN1C(=O)N(c1ccccc1)c1ccccc1 (stereo not given),102%
4,Nc1ccc2c(c1)C(=O)c1cc(Cl)c(Cl)cc1-2,74.1%
5,COc1ccc2c(c1)C(=Nc1cc(OC)c(OC)c(OC)c1)C(=O)N2,97%
6,CN(C)CCCN=c1cc2c(=O)n(CCCN(C)C)c(=O)c3c(NCCCN(C)C)cc4c(O)n(CCCN(C)C)c(=O)c1c4c3-2,-18.4% (active)
7,COc1ccc(-c2cnc(SCC(=O)Nc3ccc(-c4nc5ccccc5s4)cc3)n2-c2ccc(OC)cc2)cc1,108%
8,O=c1[nH]cc(Nc2cc(Cl)c3nonc3c2[N+](=O)[O-])c(=O)[nH]1,34%
9,NS(=O)(=O)c1cc2c(cc1Cl)NC=NS2(=O)=O,107%
10,COc1ccc2ncccc2c1Cc1c(OC)ccc2ncccc12,85.4%
11,c1ccc(-c2n(Cc3ccc4ccccc4c3)cc[n+]2Cc2ccc3ccccc3c2)cc1,3.5% (active)
12,Nc1nc(Nc2ccccc2SSc2ccccc2Nc2nc(N)nc(-c3cccc(Cl)c3)n2)nc(-c2cccc(Cl)c2)n1,90.5%
13,CC1CN(CC(O)c2ccc(Br)cc2)CCO1 (stereo not given),120%
14,CC[C@@H](C)/C=C(C)/C=C/C(=O)c1c(O)c(-c2ccc(O)cc2)cn(OC2CC(=O)CCC(C)OC(=O)CC2O)c1=O (stereo not given in full),5.02% (active)
15,CCCCc1n(Cc2ccc3ccccc3c2)cc[n+]1Cc1ccc2ccccc2c1,14.4%
16,COc1cc(/C=C2\SC(N3CCCCC3)=NC2=O)ccc1OCCCCCCOc1ccc(/C=C2\SC(N3CCCCC3)=NC2=O)cc1OC,31.4%
